Experimental data reported in PubChem BioAssay AID1159580 (chemical genetic matrix, 2015).
The whole screen tested about 5,500 compounds, of which about 2,000 (36%) were called active. Inconclusive results (about 18%) are left out. Cut-off read from the data, not from the text of the source: active = normalized growth mostly below about 0.91 (no sharp cut-off); inconclusive = no clear call, values can overlap the other calls; inactive = mostly above about 0.92. Some of the results follow.

Assay: chemical genetic growth profiling, strain panel (AID 1159580);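 note: tested at 20 µM; growth read once vehicle control cultures reached saturation at 30 °C; 1 = growth at the plate median or of vehicle wells; lower values mean less growth of the strain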
Conditions: S. cerevisiae deletion strains, growth OD

Measured: normalized growth

CCCN1CCC[C@@H]2Cc3[nH]ncc3C[C@H]21
inactive: locus YAL013W, strain DEP1, stronger effect = lower value 0.989 | locus YAL040C, strain CLN3, stronger effect = lower value 1.02 | locus YCL061C, strain MRC1 (second series), stronger effect = lower value 1 | locus YDR363W, strain ESC2, stronger effect = lower value 1.01 | locus YER002W, strain NOP16, stronger effect = lower value 1.01 | locus YMR263W, strain SAP30, stronger effect = lower value 0.994 | locus YMR307W, strain GAS1, stronger effect = lower value 0.985 | locus YNL128W, strain TEP1, stronger effect = lower value 1.02 | locus YNL175C, strain NOP13, stronger effect = lower value 1 | locus YNL197C, strain WHI3, stronger effect = lower value 1.02 | locus YNL224C, strain SQS1, stronger effect = lower value 1.01 | locus YNL322C, strain KRE1, stronger effect = lower value 1.01 | locus YOR083W, strain WHI5 (second series), stronger effect = lower value 1.02

O=C(Oc1ccc2ccccc2c1C1SCCS1)c1ccc([N+](=O)[O-])o1
active: locus YHR030C, strain SLT2, stronger effect = lower value 0.698 | locus YLR113W, strain HOG1, stronger effect = lower value 0.702 | locus YPL256C, strain CLN2, stronger effect = lower value 0.807
inactive: locus YAR019C, strain CDC15, stronger effect = lower value 0.952 | locus YBL105C, strain PKC1, stronger effect = lower value 0.958 | locus YBR135W, strain CKS1, stronger effect = lower value 0.966 | locus YBR136W, strain MEC1, stronger effect = lower value 0.957 | locus YBR160W, strain CDC28, stronger effect = lower value 0.947 | locus YDL017W, strain CDC7, stronger effect = lower value 0.958 | locus YDL028C, strain MPS1, stronger effect = lower value 0.942 | locus YDL101C, strain DUN1, stronger effect = lower value 0.943 | locus YDL108W, strain KIN28, stronger effect = lower value 0.955 | locus YDL132W, strain cdc53, stronger effect = lower value 0.973 | locus YDL214C, strain PRR2, stronger effect = lower value 0.912 | locus YDR052C, strain DBF4, stronger effect = lower value 0.973 | locus YDR054C, strain cdc34, stronger effect = lower value 0.97 | locus YDR226W, strain ADK1, stronger effect = lower value 0.933 | locus YDR477W, strain SNF1, stronger effect = lower value 0.901 | locus YER123W, strain YCK3, stronger effect = lower value 0.907 | locus YER133W, strain GLC7, stronger effect = lower value 0.953 | locus YFL009W, strain cdc4, stronger effect = lower value 0.964 | locus YFL029C, strain CAK1, stronger effect = lower value 0.948 | locus YFR003C, strain YPI1, stronger effect = lower value 0.957 | locus YFR019W, strain FAB1, stronger effect = lower value 0.923 | locus YFR028C, strain CDC14, stronger effect = lower value 0.946 | locus YGR040W, strain KSS1, stronger effect = lower value 0.919 | locus YGR052W, strain FMP48, stronger effect = lower value 0.966 | locus YGR092W, strain DBF2, stronger effect = lower value 0.86 | locus YHR079C, strain IRE1, stronger effect = lower value 0.89 | locus YHR082C, strain KSP1, stronger effect = lower value 0.936 | locus YHR205W, strain SCH9, stronger effect = lower value 0.768 | locus YIL147C, strain SLN1, stronger effect = lower value 0.93 | locus YJL095W, strain BCK1, stronger effect = lower value 0.855 | locus YJL128C, strain PBS2, stronger effect = lower value 0.842 | locus YJL157C, strain FAR1, stronger effect = lower value 0.92 | locus YJR016C, strain ILV3, stronger effect = lower value 0.958 | locus YJR066W, strain TOR1 (second series), stronger effect = lower value 0.919 | locus YJR066W, strain TOR1, stronger effect = lower value 0.879 | locus YKL048C, strain ELM1, stronger effect = lower value 0.925 | locus YKL067W, strain YNK1, stronger effect = lower value 0.909 | locus YKL101W, strain HSL1, stronger effect = lower value 0.894 | locus YKL193C, strain SDS22, stronger effect = lower value 0.952 | locus YKL203C, strain TOR2, stronger effect = lower value 1.02 | locus YLR133W, strain CKI1, stronger effect = lower value 0.919 | locus YLR403W, strain SFP1, stronger effect = lower value 0.919 | locus YML070W, strain DAK1, stronger effect = lower value 0.907 | locus YMR001C, strain CDC5, stronger effect = lower value 0.94 | locus YMR205C, strain PFK2 (second series), stronger effect = lower value 0.938 | locus YMR277W, strain FCP1, stronger effect = lower value 0.937 | locus YNL006W, strain LST8, stronger effect = lower value 0.955 | locus YNL020C, strain ARK1, stronger effect = lower value 0.917 | locus YNL161W, strain CBK1, stronger effect = lower value 0.957 | locus YNL183C, strain NPR1, stronger effect = lower value 0.951 | locus YNL207W, strain RIO2, stronger effect = lower value 0.963 | locus YNL222W, strain SSU72, stronger effect = lower value 0.939 | locus YNL307C, strain MCK1 (second series), stronger effect = lower value 0.901 | locus YOL078W, strain AVO1, stronger effect = lower value 0.962 | locus YOL136C, strain PFK27, stronger effect = lower value 0.886 | locus YOR061W, strain CKA2, stronger effect = lower value 0.921 | locus YOR119C, strain RIO1, stronger effect = lower value 0.973 | locus YOR231W, strain MKK1, stronger effect = lower value 0.878 | locus YOR329C, strain SCD5, stronger effect = lower value 0.957 | locus YPL031C, strain PHO85, stronger effect = lower value 0.917 | locus YPL153C, strain RAD53, stronger effect = lower value 0.909 | locus YPL204W, strain HRR25, stronger effect = lower value 0.906 | locus YPL209C, strain IPL1, stronger effect = lower value 0.964 | locus YPR025C, strain CCL1, stronger effect = lower value 0.961 | locus YPR106W, strain ISR1, stronger effect = lower value 0.939 | locus YPR111W, strain DBF20, stronger effect = lower value 0.913 | strain NNK1, stronger effect = lower value 0.941 | strain TSCII, stronger effect = lower value 0.954
